These results are taken from PubChem BioAssay (EPA / NIEHS).

What all share (conditions): mRNA level, 48 h; actives raise or lower the signal
Read-out in test [1]: ABC Transporter (ABCB1), ABCB1 (gene 5243)
As to the kind of experiment: LTEA_HepaRG_ABCB1: Life Technologies and Expression Analysis (LTEA) Assay for ABC Transporter (ABCB1) using HepaRG (AID 2283460). An outline of the steps: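 ABCB1 transcript level measured by TaqMan qRT-PCR against three housekeeping genes after 48 h chemical exposure of differentiated HepaRG cells. Top concentration 100 uM, half-log steps, eight points, 0.5% DMSO vehicle; bidirectional fit relative to DMSO.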

Read-out in test [2]: ABC Transporter (ABCC3), ABCC3 (gene 8714)
The experiment in a line: LTEA_HepaRG_ABCC3: Life Technologies and Expression Analysis (LTEA) Assay for ABC Transporter (ABCC3) using HepaRG (AID 2283462). An outline of the steps: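 Differentiated HepaRG liver cells receive test chemicals at eight concentrations (max 100 uM) for 48 h. Expression of ABCC3 is quantified by qRT-PCR against ACTB, GAPDH and POLR2A, and activity is fitted in both directions against the DMSO control.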

Read-out in test [3]: ABC Transporter (ABCB11), ABCB11 (gene 8647)
As to the kind of experiment: LTEA_HepaRG_ABCB11: Life Technologies and Expression Analysis (LTEA) Assay for ABC Transporter (ABCB11) using HepaRG (AID 2283463). An outline of the steps:
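ABCB11 transcript levels quantified by TaqMan qRT-PCR against three housekeeping genes after 48 h chemical exposure of HepaRG cultures. Concentrations up to 100 uM in half-log steps, 0.5% DMSO vehicle; both induction and suppression scored.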

Read-out in test [4]: ABC Transporter (ABCC2), ABCC2 (gene 1244)
As to the kind of experiment: LTEA_HepaRG_ABCC2: Life Technologies and Expression Analysis (LTEA) Assay for ABC Transporter (ABCC2) using HepaRG (AID 2283464). An outline of the steps: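 Gene expression of ABCC2 was determined by qRT-PCR in HepaRG cells exposed 48 h to chemicals (highest 100 uM, half-log dilutions). Activity was fitted in both directions relative to 0.5% DMSO vehicle.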

Read-out in test [5]: Broad substrate specificity ATP-binding cassette transporter ABCG2 (Homo sapiens) (UniProt Q9UNQ0)
As to the kind of experiment: LTEA_HepaRG_ABCG2: Life Technologies and Expression Analysis (LTEA) Assay for ABC Transporter (ABCG2) using HepaRG (AID 2283465). The method in brief:
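ABCG2 transcript was quantified by TaqMan qRT-PCR against three housekeeping genes in HepaRG cells. Cells were treated in duplicate for 48 h across an 8-point half-log series up to 100 uM, with 0.5% DMSO vehicle. Gain or loss versus DMSO was fit.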

Read-out in test [6]: ATP-citrate lyase (ACLY), ACLY (gene 47)
The experiment in a line: LTEA_HepaRG_ACLY: Life Technologies and Expression Analysis (LTEA) Assay for ATP-citrate lyase (ACLY) using HepaRG (AID 2283466). An outline of the steps: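 ACLY mRNA quantified by qRT-PCR on Fluidigm arrays against three housekeeping genes, after 48 h chemical treatment of HepaRG cells (top concentration 100 uM, half-log steps, 0.5% DMSO vehicle). Up- or down-regulation fitted relative to DMSO.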

Read-out in test [7]: Peroxisomal acyl-coenzyme A oxidase 1 (ACOX1) gene, ACOX1 (gene 51)
As to the kind of experiment: LTEA_HepaRG_ACOX1: Life Technologies and Expression Analysis (LTEA) Assay for Peroxisomal acyl-coenzyme A oxidase 1 (ACOX1) gene using HepaRG (AID 2283467). The method in brief:
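ACOX1 transcript levels were quantified by TaqMan qRT-PCR against three housekeeping genes after 48 h chemical exposure of differentiated human HepaRG cells. Exposure used eight half-log steps topping at 100 uM, 0.5% DMSO vehicle, in duplicate. Bidirectional curve fits were made relative to DMSO.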

Read-out in test [8]: Alkaline Phosphatase, Placental (ALPP) gene, ALPP (gene 250)
The experiment in a line: LTEA_HepaRG_ALPP: Life Technologies and Expression Analysis (LTEA) Assay for Alkaline Phosphatase, Placental (ALPP) gene using HepaRG (AID 2283468).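 For AC50: ALPP transcript by TaqMan qRT-PCR normalized to ACTB GAPDH and POLR2A.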 The method in brief: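 Expression of ALPP was quantified by qRT-PCR against three housekeeping genes in human HepaRG cultures treated for 48 h with an eight-point concentration series up to 100 uM. Activity in either direction was fitted relative to 0.5% DMSO.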

Read-out in test [9]: Bcl-2 (BAD) gene, BAD (gene 572)
As to the kind of experiment: LTEA_HepaRG_BAD: Life Technologies and Expression Analysis (LTEA) Assay for Bcl-2 (BAD) gene using HepaRG (AID 2283469). The method in brief:
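Read-out: qRT-PCR of BAD mRNA, normalized to three housekeeping genes. Human HepaRG cultures got 48 h chemical exposure in 0.5% DMSO, duplicate eight-point half-log series topping at 100 uM. Gain or loss of signal fitted versus DMSO vehicle.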

Read-out in test [10]: growth arrest and DNA damage 45 (GADD45B), GADD45B (gene 4616)
The experiment in a line: LTEA_HepaRG_GADD45B: Life Technologies and Expression Analysis (LTEA) Assay for growth arrest and DNA damage 45 (GADD45B) using HepaRG (AID 2283461). An outline of the steps: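 Values are bidirectional concentration-response fits against 0.5% DMSO controls. Underlying data: qRT-PCR mRNA levels in human HepaRG liver cells treated 48 h in serum-free induction medium, eight concentrations topping at 100 uM.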

The structures appear in SMILES notation. The source made the active and inactive calls. Rule for the calls: active = hit-call score of the fitted dose curve at least 0.9, where 1 is the maximum; inactive = score below 0.9.

Sequence of Broad substrate specificity ATP-binding cassette transporter ABCG2 (Homo sapiens) (Q9UNQ0 whole entry, looked up): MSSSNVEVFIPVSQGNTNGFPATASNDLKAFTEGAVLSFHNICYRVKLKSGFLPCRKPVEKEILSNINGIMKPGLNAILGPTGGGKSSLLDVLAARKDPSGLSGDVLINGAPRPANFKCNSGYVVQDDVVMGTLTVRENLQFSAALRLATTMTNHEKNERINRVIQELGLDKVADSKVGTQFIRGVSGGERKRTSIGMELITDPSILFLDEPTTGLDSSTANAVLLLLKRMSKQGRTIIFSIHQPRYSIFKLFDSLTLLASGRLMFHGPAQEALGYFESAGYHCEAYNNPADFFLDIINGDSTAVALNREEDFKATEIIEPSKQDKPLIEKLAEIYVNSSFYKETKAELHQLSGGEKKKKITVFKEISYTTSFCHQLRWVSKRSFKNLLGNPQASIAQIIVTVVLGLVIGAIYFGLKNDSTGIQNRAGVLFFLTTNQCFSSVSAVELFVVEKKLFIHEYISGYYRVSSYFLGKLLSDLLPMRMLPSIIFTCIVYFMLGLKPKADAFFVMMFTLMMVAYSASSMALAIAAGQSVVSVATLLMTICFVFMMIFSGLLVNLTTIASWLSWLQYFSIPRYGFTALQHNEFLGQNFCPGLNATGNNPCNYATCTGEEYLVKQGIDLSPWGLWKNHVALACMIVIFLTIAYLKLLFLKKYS

With `CNC(=O)N(C)c1nnc(C(C)(C)C)s1`, the outcome in test [1], in [2], in [3], in test [4], in test [5] and in [6] was inactive. Moreover, the molecule was called inactive in test [7], in test [8] and in [9].
Regarding `CC(C)NC(=O)N1CC(=O)N(c2cc(Cl)cc(Cl)c2)C1=O`, the AC50 is 3.58 µM (active) in test [1], 15 µM (active) in test [5] and 14.4 µM (active) in test [7]. The molecule was classed as inactive in [2], in test [3], in test [4], in [6], in [8] and in [9].
Consider `CCN(CC)C(=O)C(C)Oc1cccc2ccccc12` (centres undefined), for which the result in test [1], in [10], in [2], in test [4], in [6] and in [9] was inactive. The AC50 in [3] is 50 µM (active); in test [5] it was 50 µM (active); in [7] it was 69.8 µM (active); in test [8], 84.3 µM (active).
With `CCOC(=O)C(C)OC(=O)c1cc(Oc2ccc(C(F)(F)F)cc2Cl)ccc1[N+](=O)[O-]` (centres undefined), the molecule was classed as inactive in test [2], in test [3], in test [8] and in test [9]. Moreover, the half-maximal activity concentration (AC50) was 21.9 µM (active) in test [4], 19.2 µM (active) in test [5], 50 µM (active) in [6] and 2.11 µM (active) in test [7].
Regarding `CC(C)(C)C(=O)C(Oc1ccc(Cl)cc1)n1cncn1` (centres undefined), the molecule was called inactive in test [2], in [3], in test [5], in [7], in test [8] and in [9]. For the same molecule, the AC50 in [4] is 16.8 µM (active); in test [6], 66.5 µM (active).
In the case of `COCc1cnc(C2=NC(C)(C(C)C)C(=O)N2)c(C(=O)O)c1` (centres undefined), the call in test [2], in test [3], in [4], in test [5], in test [6] and in [7] was inactive. The result in [8] and in test [9] was inactive.
For `Nc1cnn(-c2ccccc2)c(=O)c1Cl`, the call in [10], in test [2], in [3], in test [4], in test [5] and in test [6] was inactive. Also, the outcome in [7], in test [8] and in [9] was inactive.
With `COC(=O)c1c(C(F)F)nc(C(F)(F)F)c(C2=NCCS2)c1CC(C)C`, the outcome in [2], in test [3], in test [5], in [6], in test [7] and in test [8] was inactive. In test [9], the molecule was classed as inactive. In test [4], the AC50 is 50 µM (active).
For `CCOc1nc(F)cc2nc(S(=O)(=O)Nc3c(Cl)cccc3Cl)nn12`, the result in [2], in test [5], in test [6], in test [7], in test [8] and in test [9] was inactive. Besides, the AC50 in [3] is 41.7 µM (active); in [4], 7.91 µM (active).
`O=c1n(Cl)c(=O)n(Cl)c(=O)n1Cl`: the call in test [10], in [2], in test [3], in [4], in [5] and in test [6] was inactive. The molecule was called inactive in test [7], in [8] and in [9].
Consider `O=C(Nc1ccccc1-c1ccc(Cl)cc1)c1cccnc1Cl`, for which the molecule was called inactive in test [2], in test [4], in test [5], in test [6], in test [7] and in test [8]. The molecule was classed as inactive in test [9]. The AC50 in test [3] was 0.921 µM (active).
For the molecule `CC(C)N1C(=O)c2ccccc2NS1(=O)=O`, the molecule was called inactive in test [2], in [3], in test [4], in test [5], in test [6] and in [7]. In addition, the result in [8] and in test [9] was inactive.
As for `Clc1nc(Cl)nc(Nc2ccccc2Cl)n1`, the call in test [10], in test [2], in [3], in test [4], in test [5] and in test [6] was inactive. The result in test [7], in test [8] and in [9] was inactive.
As for `CS(=O)(=O)c1ccc(C(=O)C2C(=O)CCCC2=O)c([N+](=O)[O-])c1`, the outcome in [2], in test [3], in test [4], in test [5], in test [6] and in [7] was inactive. Also, the outcome in test [8] and in [9] was inactive.
Turning to `CCSC(=O)N1CCCCCC1`, the outcome in test [2], in test [3], in [4], in [5], in [6] and in test [7] was inactive. Also, the result in [8] and in test [9] was inactive.
Consider `O=C(O)c1c(Cl)ccc2cc(Cl)cnc12`, for which the molecule was classed as inactive in [2], in test [3], in test [4], in test [5], in [6] and in test [7]. For the same molecule, the result in test [8] and in test [9] was inactive.
Turning to `CCNP(=S)(OC)O/C(C)=C/C(=O)OC(C)C` (centres undefined), the result in [2], in test [3], in [7], in test [8] and in test [9] was inactive. Besides, the AC50 in test [4] was 13.1 µM (active); in test [5] it was 13.6 µM (active); in test [6] it was 67 µM (active).
On to `Nc1c(Cl)c(F)nc(OCC(=O)O)c1Cl`, for which the outcome in [2], in [3], in [4], in test [5], in test [6] and in test [7] was inactive. Besides, the molecule was called inactive in [8] and in test [9].
On to `CC1(C)C(C(=O)OC(C#N)c2cccc(Oc3ccccc3)c2)C1(C)C` (centres undefined), for which the molecule was classed as inactive in [2], in [3], in test [4], in test [5], in test [6] and in test [7]. For the same molecule, the molecule was classed as inactive in test [8] and in test [9].

What is called AC50 is the concentration at which the activity in the assay is half-maximal.
